Hit rate of the full screen: of about 290,000 compounds, about 3,500 (1.2%) were called active.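 How the source made its calls: active means inhibition above the campaign mean inhibition over all tested compounds plus 3 SD (cut at about 28% in these data); inactive means the rest.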 The entries come from a sample that favours actives as a whole.
system: M18 aspartyl aminopeptidase (Plasmodium falciparum 3D7); experiment: inhibition of P. falciparum M18 aminopeptidase – biochemical, QFRET, recombinant enzyme, primary screen (AID 1822); conditions: recombinant PfM18AAP, H-Glu-NHMec fluorogenic cleavage; at 7.35 µM; active compounds read high;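 further: 0% = plate median of test compound wells and 100% = 2 mM ZnCl2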

inhibition, active:
CC(=O)c1ccc(NC(=O)CCc2nnc3ccc(NCc4ccco4)nn23)cc1 46.3%
Cc1ncc(CC(=O)n2cc(C(=O)c3cc(Cl)ccc3O)cn2)s1 29.3%
CCS(=O)(=O)c1cc([N+](=O)[O-])c(Sc2ccccc2N)s1 38.9%
O=C(Nn1cnnc1)c1ccc([N+](=O)[O-])cc1 30.2%
CCOCCCNC(=O)c1ccc(CS(=O)(=O)c2cccc(C(F)(F)F)c2)o1 78.5%
CSc1n[nH]c(=S)n1N 32.7%
CCCc1nc2ccccc2c(=O)n1/N=C/c1ccc(O)c(O)c1 53.2%
OCCn1c(-c2ccccc2)csc1=Nc1ccccc1 44.3%
Oc1cccc(/C=N/Nc2ccc(Cl)nn2)c1O 60.9%
CN(C)c1ccc(C(CC(=O)O)C(=O)O)cc1 (stereo unspecified) 33.2%
COc1cc(/C=N\Nc2ccc([N+](=O)[O-])cn2)ccc1OCC(=O)O 43.1%
COc1cc(CN2CCN(Cc3ccc(C)cc3)CC2)c([N+](=O)[O-])cc1OC 29.9%
O=C(c1ccc[nH]c1=S)N1CCN(S(=O)(=O)c2ccc(Br)cc2Cl)CC1 29.6%

inhibition, inactive:
CC(=O)Oc1ccc(N(C(C)=O)S(=O)(=O)c2ccc3ccccc3c2)cc1Br -1.42%
O=c1c2cc([N+](=O)[O-])ccc2nc2n1CCC2 3.84%
CCOC(=O)c1c(N)sc2c1CCCC2=O 13.3%
CN(c1ccc(O)cc1)c1nc(-c2cccnc2)cs1 7.5%
CC1=CC(C)(C)N(C(=O)CSc2nnc(-c3ccccc3)o2)c2ccc(C)cc21 1.48%
CN(C)CCCN(C(=O)COc1ccccc1)c1nc2c(Cl)cccc2s1 -2.07%
CC(=O)C(C)n1cnc2scc(-c3ccc(C)cc3)c2c1=O (stereo unspecified) 0.85%
Cn1cncc1COC(=O)c1ccc(Cl)cc1 -13.9%
Cc1cc(NC(=O)CCC(=O)N(CC(=O)NCC2CCCO2)c2ccccc2)no1 (stereo unspecified) -2.56%
C/C(=N\NC(=O)c1ccc(C)cc1)C1C(=O)c2ccccc2C1=O 9.83%
O=c1[nH]c2c(c(=O)n1Cc1ccccc1)CCC2 -7.19%
O=C(CNC(=O)C1COc2ccccc2O1)N/N=C/c1cc(Br)c(O)c(Br)c1 (stereo unspecified) 10.4%
COc1ccc(NC(=O)c2sc3nc(C)nc(N4CCN(c5ccccn5)CC4)c3c2C)c(OC)c1 -4.65%
COc1ccc(/C=N/S(=O)(=O)c2ccccc2)cc1OC -9.39%
O=C(NCCO)C(=O)NCC(c1ccc2c(c1)OCO2)N1CCN(c2ccc(F)cc2)CC1 (stereo unspecified) 2.98%
COc1ccc(C(=O)NC(C)Cn2nc(C)cc2C)cc1OC1CCN(C(C)=O)CC1 (stereo unspecified) 2.44%
O=C(Nc1ccc(C(=O)N2CCOCC2)cc1)Nc1cccc(C(F)(F)F)c1 -2.75%
S=c1[nH]nc(-c2ccco2)n1/N=C/c1ccccc1 19.4%
O=C(CSc1nccc(=O)[nH]1)Nc1ccc(N2CCOCC2)c(Cl)c1 2.24%
CCN1CCN(C(=O)C2CCN(S(=O)(=O)c3cc(Cl)ccc3Cl)CC2)CC1 -5.08%
Cc1cc(=O)oc2c(C)c(OC(C)C(=O)NC3CCN(Cc4ccccc4)CC3)ccc12 (stereo unspecified) -1.22%
Cc1[nH]c(C)c(S(=O)(=O)N2CCC(C)CC2)c1C(=O)N1CCCC1 -4.62%
CCOC(=O)c1sc(/N=C/C2=C(O)CC(C)(C)CC2=O)c(C(=O)OCC)c1C -7.73%
Oc1c(C(c2cccs2)N2CCN(c3ccc(F)cc3)CC2)sc2ncnn12 (stereo unspecified) 16.4%
COC(=O)c1c(NC(=O)CCN2CCOCC2)sc2c1CCCC2 -1.78%
N#C/C(=C\c1ccc(-c2cccc([N+](=O)[O-])c2)o1)C(=O)NCCN1CCOCC1 2.81%
Cc1cccc(-n2c(N)c(C(=O)N3CCN(C)CC3)sc2=S)c1 13.6%
C/C(=C\C(=O)c1cccnc1)Nc1ccc(C)c(C)c1 1.47%
COC(=O)c1ccc(OC(=O)c2cnccn2)cc1 5.19%
COc1ccc(CCN(C)C(=O)C23CC4CC(CC(Cl)(C4)C2)C3)cc1OC -8.52%
O=C(CN(Cc1ccccc1)C(=O)CCC(=O)Nc1ccccn1)NCCc1ccccc1 0.21%
COc1cccc(/C=N/Nc2ncc(C(F)(F)F)cc2Cl)c1O 12.8%
O=C(c1ccncc1)c1ccc([N+](=O)[O-])cc1 -0.4%
Cc1csc(=NC(=O)c2ccccc2)n1CCO 4.05%
O=C(Nc1ccc(F)cc1)c1ccc(S(=O)(=O)NCc2cccnc2)cc1 1.68%
Oc1c(Br)cccc1/C=N/Nc1c(F)c(F)c(F)c(F)c1F -1.11%
CCOc1ccccc1NC(=O)CCc1nnc2ccc(NCc3ccco3)nn12 21.1%
Cc1ccsc1/C=N/n1c(=S)[nH]nc(C)c1=O 2.51%
CC1CCN(C(=O)c2ccc(CSc3ccc(Cl)cc3)cc2)CC1 -3.98%
Cc1cc(NC(=O)CSc2nc(=O)cc(N)n2-c2ccc(F)cc2)no1 2.27%
CC(C)OCCCNC(=O)CN1C(=O)/C(=C/c2ccccc2F)Oc2ccccc21 -19.2%
O=C(Oc1ccccc1C(=S)N1CCCCC1)c1cc([N+](=O)[O-])cc([N+](=O)[O-])c1 13.9%
Cc1ccc(NC2CCCN(C(=O)CCC3(C)CC3)C2)cc1C (stereo unspecified) 12.1%
O=c1c2ccccc2nc(N/N=C/c2ccccc2)n1O 3.06%
O=C(NCCS(=O)(=O)N1CCN(c2ccccc2F)CC1)c1ccc(Br)o1 0.95%
COc1cccc(OCc2nnc3n2N=C(c2ccccc2)C(CC(=O)O)S3)c1 (stereo unspecified) 3.81%
Cc1ccc(C(=O)N/C(=C\c2ccco2)C(=O)N2CCSCC2)cc1C -11%
CCc1cc(=O)oc2c(C)c(OCC(=O)NCCN3CCOCC3)ccc12 -0.48%
